From the supplement of paper PMC8728848
The full list was thinned out, with the strongest signals kept by preference.

Tests used:
Experiment in all cases: glycan array binding signal (z-score within array); higher = stronger binding
Conditions in all cases: glycan notation: IUPAC condensed, linker removed
[1] = system: GlcNAc(a1-3)Gal(b1-4)GlcNAc
Summary of the method: (§1)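 Glycan array binding is given as a within-array Z-score, which can be read as non-binding when negative. The arrays, 3228 of them, came from the Consortium for Functional Glycomics database and were retained only where the protein sequence was available. Z-scores were averaged across arrays of the same protein sequence at different concentrations or buffers and across linkers.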

Glc(b1-6)Glc = system: Glc(b1-6)Glc
Summary of the method: as §1

[2] = system: GlcNAc(a1-4)Gal(b1-4)GlcNAc(b1-3)Gal(b1-4)[Fuc(a1-3)]GlcNAc(b1-3)Gal(b1-4)[Fuc(a1-3)]GlcNAc
Summary of the method: as §1

Glc(a1-6)Glc(a1-6)Glc = system: Glc(a1-6)Glc(a1-6)Glc
Summary of the method: as §1

[3] = system: GlcNAc(a1-4)Gal(b1-4)GlcNAc(b1-3)Gal(b1-4)GlcNAc(b1-3)Gal(b1-4)GlcNAc
Summary of the method: as §1

[4] = system: GlcNAc(a1-4)Gal(b1-4)GlcNAc(b1-3)Gal(b1-4)GlcNAc
Summary of the method: as §1

GlcA(b1-3)Gal = system: GlcA(b1-3)Gal
Summary of the method: as §1

GlcA(b1-3)GlcNAc = system: GlcA(b1-3)GlcNAc
Summary of the method: as §1

[5] = system: GlcNAc(a1-4)Gal(b1-4)GlcNAc(b1-3)Gal(b1-4)Glc
Summary of the method: as §1

Glc(b1-4)Glc = system: Glc(b1-4)Glc
Summary of the method: as §1

Neurocan (Homo sapiens), O14594, sequence (O14594 other isoform, or with tags, fused parts or gaps): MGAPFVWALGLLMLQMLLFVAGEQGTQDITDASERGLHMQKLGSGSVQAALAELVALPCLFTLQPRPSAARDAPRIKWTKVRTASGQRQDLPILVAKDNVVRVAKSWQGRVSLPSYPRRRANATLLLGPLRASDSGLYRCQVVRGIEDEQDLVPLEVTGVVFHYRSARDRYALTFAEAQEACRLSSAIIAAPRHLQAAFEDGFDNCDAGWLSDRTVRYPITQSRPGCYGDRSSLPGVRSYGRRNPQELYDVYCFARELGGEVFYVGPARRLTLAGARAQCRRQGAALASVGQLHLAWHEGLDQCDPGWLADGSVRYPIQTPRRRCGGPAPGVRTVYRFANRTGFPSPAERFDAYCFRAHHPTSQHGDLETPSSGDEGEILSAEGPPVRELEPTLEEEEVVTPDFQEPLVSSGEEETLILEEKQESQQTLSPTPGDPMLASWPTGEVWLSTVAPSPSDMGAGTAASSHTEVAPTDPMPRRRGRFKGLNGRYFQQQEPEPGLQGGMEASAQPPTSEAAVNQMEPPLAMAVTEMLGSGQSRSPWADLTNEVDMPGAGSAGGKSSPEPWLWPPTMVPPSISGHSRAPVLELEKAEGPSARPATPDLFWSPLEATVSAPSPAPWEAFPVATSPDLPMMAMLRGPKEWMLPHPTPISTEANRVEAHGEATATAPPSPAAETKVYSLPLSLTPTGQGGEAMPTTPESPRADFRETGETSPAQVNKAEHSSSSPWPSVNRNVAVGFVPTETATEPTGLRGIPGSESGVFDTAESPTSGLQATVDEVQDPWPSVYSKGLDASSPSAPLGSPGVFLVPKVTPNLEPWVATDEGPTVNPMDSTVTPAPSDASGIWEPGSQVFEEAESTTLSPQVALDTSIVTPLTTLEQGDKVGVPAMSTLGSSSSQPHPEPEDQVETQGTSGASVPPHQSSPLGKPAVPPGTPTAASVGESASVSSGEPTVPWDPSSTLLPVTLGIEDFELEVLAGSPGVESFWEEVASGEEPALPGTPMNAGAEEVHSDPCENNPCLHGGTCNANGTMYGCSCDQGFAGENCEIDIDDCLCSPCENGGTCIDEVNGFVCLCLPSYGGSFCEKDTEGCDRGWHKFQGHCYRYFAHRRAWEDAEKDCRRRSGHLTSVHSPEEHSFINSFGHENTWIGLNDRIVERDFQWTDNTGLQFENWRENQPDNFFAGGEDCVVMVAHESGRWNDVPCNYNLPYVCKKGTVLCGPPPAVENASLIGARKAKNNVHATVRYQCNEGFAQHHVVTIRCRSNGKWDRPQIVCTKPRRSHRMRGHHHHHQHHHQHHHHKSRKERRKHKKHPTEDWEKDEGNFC
CHI3L1 (Homo sapiens), P36222, sequence (P36222 whole entry): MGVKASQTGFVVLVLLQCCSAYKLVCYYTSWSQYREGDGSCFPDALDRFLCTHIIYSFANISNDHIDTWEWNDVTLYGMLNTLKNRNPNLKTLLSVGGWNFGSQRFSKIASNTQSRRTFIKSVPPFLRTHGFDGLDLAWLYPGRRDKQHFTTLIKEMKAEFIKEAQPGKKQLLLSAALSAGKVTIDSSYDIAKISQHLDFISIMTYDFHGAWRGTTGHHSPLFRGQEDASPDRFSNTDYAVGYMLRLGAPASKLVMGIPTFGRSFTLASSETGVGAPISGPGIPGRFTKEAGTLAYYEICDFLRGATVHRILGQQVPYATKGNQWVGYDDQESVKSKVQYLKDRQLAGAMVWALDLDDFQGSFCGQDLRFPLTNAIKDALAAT
PILRa (Mus musculus), Q2YSF3, sequence (Q2YSF3 entry or part of it): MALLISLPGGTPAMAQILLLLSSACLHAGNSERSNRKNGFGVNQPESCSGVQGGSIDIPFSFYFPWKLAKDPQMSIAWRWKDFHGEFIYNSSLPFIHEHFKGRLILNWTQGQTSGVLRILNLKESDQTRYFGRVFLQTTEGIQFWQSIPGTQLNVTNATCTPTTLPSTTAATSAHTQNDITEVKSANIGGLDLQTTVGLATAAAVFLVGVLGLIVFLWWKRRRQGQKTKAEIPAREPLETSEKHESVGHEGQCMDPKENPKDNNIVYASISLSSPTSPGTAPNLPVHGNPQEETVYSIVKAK
6RG (Lolium perenne), B9U140, sequence (B9U140 entry or part of it): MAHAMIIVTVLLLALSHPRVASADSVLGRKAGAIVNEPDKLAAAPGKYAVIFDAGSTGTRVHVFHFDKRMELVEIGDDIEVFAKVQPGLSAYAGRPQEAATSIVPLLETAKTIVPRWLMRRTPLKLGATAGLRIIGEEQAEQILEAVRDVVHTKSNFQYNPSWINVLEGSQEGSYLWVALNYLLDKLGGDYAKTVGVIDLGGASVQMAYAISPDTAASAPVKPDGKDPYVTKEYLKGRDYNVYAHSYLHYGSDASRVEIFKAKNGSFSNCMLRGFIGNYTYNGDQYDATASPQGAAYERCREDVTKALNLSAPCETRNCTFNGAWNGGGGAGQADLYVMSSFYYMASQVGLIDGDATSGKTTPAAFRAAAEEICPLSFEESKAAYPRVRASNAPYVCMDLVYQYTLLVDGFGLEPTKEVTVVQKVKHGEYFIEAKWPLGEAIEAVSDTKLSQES
Aggrecan (Rattus norvegicus), NP_071526, sequence (chain, as listed by the source): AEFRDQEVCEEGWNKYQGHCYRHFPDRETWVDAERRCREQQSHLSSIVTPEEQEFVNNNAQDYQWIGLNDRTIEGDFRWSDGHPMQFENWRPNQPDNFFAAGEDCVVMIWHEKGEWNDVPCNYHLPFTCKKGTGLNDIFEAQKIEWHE
C3b (Homo sapiens), P01024, sequence (P01024 23-667): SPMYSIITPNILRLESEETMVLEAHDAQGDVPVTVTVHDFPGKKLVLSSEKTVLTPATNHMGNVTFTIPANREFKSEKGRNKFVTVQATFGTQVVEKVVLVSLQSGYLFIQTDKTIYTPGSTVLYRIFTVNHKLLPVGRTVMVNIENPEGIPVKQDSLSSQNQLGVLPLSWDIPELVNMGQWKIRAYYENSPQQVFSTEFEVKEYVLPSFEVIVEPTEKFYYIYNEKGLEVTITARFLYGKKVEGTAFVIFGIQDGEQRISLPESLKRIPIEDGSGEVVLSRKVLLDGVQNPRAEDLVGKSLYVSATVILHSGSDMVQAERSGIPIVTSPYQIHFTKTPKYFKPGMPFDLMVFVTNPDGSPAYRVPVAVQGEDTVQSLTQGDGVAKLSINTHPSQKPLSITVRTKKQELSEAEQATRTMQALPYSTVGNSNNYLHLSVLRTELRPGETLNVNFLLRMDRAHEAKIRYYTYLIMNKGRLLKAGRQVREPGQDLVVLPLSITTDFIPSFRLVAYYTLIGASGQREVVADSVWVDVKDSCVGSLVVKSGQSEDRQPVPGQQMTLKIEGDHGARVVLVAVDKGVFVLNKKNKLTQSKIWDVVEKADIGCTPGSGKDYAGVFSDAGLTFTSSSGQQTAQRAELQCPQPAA
CHT (Homo sapiens), sequence (chain, as listed by the source): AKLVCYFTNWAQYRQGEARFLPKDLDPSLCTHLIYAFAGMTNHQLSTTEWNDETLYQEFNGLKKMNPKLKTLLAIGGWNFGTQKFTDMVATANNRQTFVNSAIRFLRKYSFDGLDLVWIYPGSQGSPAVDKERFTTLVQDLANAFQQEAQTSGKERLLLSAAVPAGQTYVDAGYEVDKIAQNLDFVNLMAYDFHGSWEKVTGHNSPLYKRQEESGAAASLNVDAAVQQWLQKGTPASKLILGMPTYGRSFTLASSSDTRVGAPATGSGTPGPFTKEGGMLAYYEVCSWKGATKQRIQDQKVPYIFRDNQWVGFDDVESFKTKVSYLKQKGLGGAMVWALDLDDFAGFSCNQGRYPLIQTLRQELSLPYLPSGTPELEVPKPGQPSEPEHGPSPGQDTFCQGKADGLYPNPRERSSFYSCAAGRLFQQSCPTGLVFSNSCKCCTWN
PILRb (Mus musculus), Q2YSF2, sequence (Q2YSF2 entry or part of it): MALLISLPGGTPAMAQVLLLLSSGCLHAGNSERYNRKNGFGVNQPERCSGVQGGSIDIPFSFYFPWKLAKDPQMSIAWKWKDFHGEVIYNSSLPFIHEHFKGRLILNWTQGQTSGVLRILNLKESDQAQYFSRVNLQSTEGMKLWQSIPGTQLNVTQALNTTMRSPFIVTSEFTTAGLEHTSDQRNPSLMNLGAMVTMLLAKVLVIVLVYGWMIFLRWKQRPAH
Regenerating Gene IV (Homo sapiens), Q9BYZ8, sequence (Q9BYZ8 whole entry, looked up): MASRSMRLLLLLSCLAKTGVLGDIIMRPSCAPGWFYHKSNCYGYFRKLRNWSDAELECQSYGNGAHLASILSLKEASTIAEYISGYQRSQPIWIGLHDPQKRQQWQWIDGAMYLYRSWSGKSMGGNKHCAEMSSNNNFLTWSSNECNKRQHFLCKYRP

CHT (Homo sapiens)
glycan array binding signal (z-score) ([1]; mutation: D138V, E140I): -0.189

C3b (Homo sapiens), P01024
glycan array binding signal (z-score) (Glc(b1-6)Glc): 3.33

Aggrecan (Rattus norvegicus), NP_071526
glycan array binding signal (z-score) [2]: 0.828

CHI3L1 (Homo sapiens), P36222
glycan array binding signal (z-score) (Glc(a1-6)Glc(a1-6)Glc): -0.073
glycan array binding signal (z-score) [3]: -0.129

PILRa (Mus musculus), Q2YSF3
glycan array binding signal (z-score) (Glc(a1-6)Glc(a1-6)Glc): -0.233
glycan array binding signal (z-score) (Glc(b1-6)Glc): -0.169

PILRb (Mus musculus), Q2YSF2
glycan array binding signal (z-score) [4]: 0.156

Neurocan (Homo sapiens), O14594
glycan array binding signal (z-score) (GlcA(b1-3)Gal): 0.453
glycan array binding signal (z-score) (GlcA(b1-3)GlcNAc): 10.5
glycan array binding signal (z-score) [5]: -0.326
glycan array binding signal (z-score) [2]: 4.73

Regenerating Gene IV (Homo sapiens), Q9BYZ8
glycan array binding signal (z-score) (Glc(b1-4)Glc): 5.46

6RG (Lolium perenne), B9U140
glycan array binding signal (z-score) [1]: -0.228

Siglec-8 (Homo sapiens), Q9NYZ4
glycan array binding signal (z-score) [5]: -0.267
